{"source": "ChEMBL document CHEMBL4513216", "about": "“Probing the Open Global Health Chemical Diversity Library for Multistage-Active Starting Points for Next-Generation Antimalarials” (ACS Infect Dis, 2020)", "note": "Hit rate of the full screen: of about 69,000 compounds, about 8,600 (12%) showed an effect of 50% or more. The sample as a whole holds a higher share of strong results than the screen did.", "data": [{"test_system": "Plasmodium berghei", "experiment": "Screen against P. berghei liver stage (PbLuc), transformed with Luciferase, at 10uM", "assay_type": "functional, HepG2", "details": "tested at 10 uM", "units": {"INHIBITION": "%"}, "values": [{"smiles": "CC1=Nc2c(c(O)nn2C(C)C)C(c2cccnc2)S1", "note": "(stereo not drawn)", "INHIBITION": -3.19}, {"smiles": "COCc1ccccc1C(=O)N1CCCC(c2cc(C)[nH]n2)C1", "note": "(stereo not drawn)", "INHIBITION": 40.9}, {"smiles": "CC(=O)N[C@@H]1CN(C(=O)c2cc3sccc3[nH]2)C[C@H]1c1ccc(C)o1", "INHIBITION": -7.94}, {"smiles": "Cc1csc(CN2CCC[C@]3(C[C@@H](OCC4CC4)CO3)C2)n1", "INHIBITION": 35.6}, {"smiles": "CC(C)CN1C(=O)C2(CCN(Cc3cccs3)C2)c2ccccc21", "note": "(stereo not drawn)", "INHIBITION": 20.4}, {"smiles": "COC1CCCN(C(=O)NCCCF)C1", "note": "(stereo not drawn)", "INHIBITION": 55.5}, {"smiles": "CC(=O)N1C[C@@H]2CN(S(=O)(=O)C3CC3)CCO[C@@H]2C1", "INHIBITION": 6.79}, {"smiles": "Cc1cnccc1NCCNC1CCN(CC(C)C)CC1", "INHIBITION": -58.7}, {"smiles": "CN(CC(=O)N1CC(C)(C)[C@@](C)(O)C1)Cc1ccncc1", "INHIBITION": 59.1}, {"smiles": "CCOCC1c2c(ncn2C)CCN1C(=O)c1cnc(C)cn1", "note": "(stereo not drawn)", "INHIBITION": 57.5}, {"smiles": "CCn1cc(C(=O)n2nc(C)cc2C)c(S(=O)(=O)N2CCCCC2)n1", "INHIBITION": 29.7}, {"smiles": "CCN1CCC(CC(=O)NCc2nc(C)cc(C)n2)CC1", "INHIBITION": 69.9}, {"smiles": "Cc1cccnc1NC(=O)c1ccc(F)c(S(=O)(=O)N2CCC2)c1", "INHIBITION": 13.3}, {"smiles": "N#Cc1ccccc1N1CCN(CCC(=O)N2CCOCC2)CC1", "INHIBITION": -29.4}, {"smiles": "CC(NC(=O)N1CCSC(C)(C)C1)c1noc(-c2ccccc2)n1", "note": "(stereo not drawn)", "INHIBITION": 38.3}, {"smiles": "CN1CC(C(=O)NCc2cccnc2-n2cccn2)CC1=O", "note": "(stereo not drawn)", "INHIBITION": -37.7}, {"smiles": "CNC(=O)[C@@H]1CN(C(=O)CCOC)C[C@H]1c1ccnc(N2CCCC2)n1", "INHIBITION": -4.68}, {"smiles": "O=C(NCc1ccc(-n2cncn2)nc1)c1ccc2c(c1)CCC2", "INHIBITION": -45.9}, {"smiles": "CC(O)CN(Cc1cccc(C(N)=O)c1)c1ccccc1", "note": "(stereo not drawn)", "INHIBITION": 28.9}, {"smiles": "O=C(C1CCCO1)N1C[C@@H]2CCN(c3cnccn3)C[C@@H]2C1", "note": "(stereo partly drawn)", "INHIBITION": 28.4}, {"smiles": "Cc1noc(C)c1C1CCCN1C(=O)CN1CC2(CCNCC2)OC1=O", "note": "(stereo not drawn)", "INHIBITION": 36.8}, {"smiles": "COCCC1COC2(CCN(C(C)=O)CC2)C1", "note": "(stereo not drawn)", "INHIBITION": 20.1}, {"smiles": "COCc1nn(C(C)C)c2c1CCN(Cc1nccs1)C2", "INHIBITION": -11.6}, {"smiles": "Cc1cc(-n2nc(C)nc2-c2cn(CCN)nn2)ccn1", "INHIBITION": 41.5}, {"smiles": "CCc1nc2n(n1)CC(NCC(=O)Nc1cc(C(C)(C)C)no1)CC2", "note": "(stereo not drawn)", "INHIBITION": -13.5}, {"smiles": "Cc1ccc(CN(CCN(C)C)C(=O)Nc2ccc(C)c(C#N)c2)s1", "INHIBITION": 60}, {"smiles": "CCc1ccccc1OCCCN(C)C(=O)C1CCCN1C(N)=O", "note": "(stereo not drawn)", "INHIBITION": -40.4}, {"smiles": "Cc1c(C(C)NC(=O)C2CCCCC2)cnn1C", "note": "(stereo not drawn)", "INHIBITION": 8.12}, {"smiles": "CCOc1ccccc1Oc1ccc(CN)cn1", "INHIBITION": 60.3}, {"smiles": "c1csc(CN2C[C@H](OCC3CC3)[C@H]3COC[C@H]32)n1", "INHIBITION": 12.6}, {"smiles": "COc1ncccc1CN1CC[C@]2(C[C@@H](OCc3ccccn3)CO2)C1", "INHIBITION": -3.52}, {"smiles": "COCC(C)(C#N)NC(=O)COc1ccccc1Br", "note": "(stereo not drawn)", "INHIBITION": -3.81}, {"smiles": "CCc1nnc(S(=O)(=O)Cc2cc(Cl)c3c(c2)OCO3)n1C", "INHIBITION": 24.8}, {"smiles": "CCOCc1ccccc1NC(=O)NC1CCN(c2ccccc2)C1", "note": "(stereo not drawn)", "INHIBITION": 36.2}, {"smiles": "CC(C)[C@@H]1CN(CC(=O)NCc2ccco2)C[C@H]1NS(=O)(=O)N(C)C", "INHIBITION": 27.8}, {"smiles": "c1ccc(CCN2CCCC2c2ccnc(Nc3ncccn3)n2)cc1", "note": "(stereo not drawn)", "INHIBITION": 11.8}, {"smiles": "CN(C)C(=O)Cn1c(C2CC2)c(CN2CCSCC2)c2cccnc21", "INHIBITION": 23}, {"smiles": "CC1CCN(CC2CCCN(C(=O)Nc3ccccn3)C2)CC1", "note": "(stereo not drawn)", "INHIBITION": 55}, {"smiles": "CC(=O)N1N=C(c2ccco2)OC1C(=O)NCC(C)C", "note": "(stereo not drawn)", "INHIBITION": -4.32}, {"smiles": "Cc1ccc(CN2CC3(CCN(C(=O)c4cccnc4)C3)C2)o1", "INHIBITION": 71.1}, {"smiles": "O=C(CC1CCCC1)N1C[C@H](Oc2cccnc2)[C@H]2OCCC[C@H]21", "INHIBITION": -24.5}, {"smiles": "CC(c1nc(C2CC2)no1)N1CCc2c(ncn2C)C1", "note": "(stereo not drawn)", "INHIBITION": 56}, {"smiles": "COc1ccnc(N2CCN(C(=O)Cc3csc(C)n3)CC2)n1", "INHIBITION": -55.4}, {"smiles": "Cc1nc(C#N)c(N2CCC(c3nc(-c4ccccc4)no3)CC2)o1", "INHIBITION": 57.6}, {"smiles": "Cc1nc(CN2CCCC(Nc3ncnc4ccccc34)C2)no1", "note": "(stereo not drawn)", "INHIBITION": 90.2}, {"smiles": "COc1ccc(OC)c2c(C)cc(N(CCO)CCO)nc12", "INHIBITION": 1.79}, {"smiles": "Cc1cc(F)cc(S(=O)(=O)NC(=O)CCc2cncc(F)c2)c1", "INHIBITION": 38.9}, {"smiles": "COc1ccc(CCNC(=O)NC2CCCC2)cc1OC", "INHIBITION": -24.9}, {"smiles": "CC(NCC(=O)NCC(=O)Nc1ccc(F)cc1)c1cccs1", "note": "(stereo not drawn)", "INHIBITION": 0.734}, {"smiles": "O=C(c1ccc2c(c1)CCCC2)N1CCn2ncnc2C1", "INHIBITION": -0.275}, {"smiles": "CN(CCc1ccc2c(c1)CCO2)C1CCS(=O)(=O)CC1", "INHIBITION": 19}, {"smiles": "CC(C(=O)N1CCn2cncc2C1)N1CCCC1", "note": "(stereo not drawn)", "INHIBITION": 47.9}, {"smiles": "Cc1ccc(-c2c[nH]c([C@@H]3COCCN3Cc3ncc[nH]3)n2)cc1", "INHIBITION": 46.6}, {"smiles": "CC(C)(N)C(=O)N1CCCC1c1cncc(Oc2ccccc2)n1", "note": "(stereo not drawn)", "INHIBITION": 26.3}, {"smiles": "COCC(=O)NCC1CCC(c2ccnc3ncnn23)CC1", "note": "(stereo not drawn)", "INHIBITION": 15.5}, {"smiles": "CCOc1cc(C(=O)N2CCCC(n3nc(C)nc3C)C2)ccn1", "note": "(stereo not drawn)", "INHIBITION": -11.9}, {"smiles": "CCN1C(=O)CCCC12CCCN(C(=O)c1cc(C)oc1C)C2", "note": "(stereo not drawn)", "INHIBITION": -17.1}, {"smiles": "O=C(c1cscn1)N1CCC2(CN(Cc3ccsc3)C2)C1", "INHIBITION": 45.2}, {"smiles": "CCC[C@@H]1CN(C(=O)c2cc3ccccc3s2)C[C@H]1NS(C)(=O)=O", "INHIBITION": 20.1}, {"smiles": "COCCNc1ncnc2c1CCN(C(=O)CC1CCC(=O)N1)CC2", "note": "(stereo not drawn)", "INHIBITION": 73.2}, {"smiles": "Cc1cnn(CCNCc2ccccc2F)c1", "INHIBITION": -14.6}, {"smiles": "O=C1CC2(CCN(Cc3ccncc3)C2)CN1c1cccc(F)c1", "note": "(stereo not drawn)", "INHIBITION": -11.6}, {"smiles": "CCN(c1ccc(C(=O)NCCCN2CCCCC2)cc1)S(=O)(=O)CC", "INHIBITION": 21.7}, {"smiles": "O=C(c1ccncc1)N1CC[C@@H]2CN(C3CCOCC3)CCO[C@@H]2C1", "INHIBITION": 23.1}, {"smiles": "Cc1cc(C)cc(OCC(=O)NC2CCN(S(C)(=O)=O)CC2)c1", "INHIBITION": 33}, {"smiles": "COCc1nn(C(C)C)c2c1CCN(Cc1cccs1)C2", "INHIBITION": 23.5}, {"smiles": "CCc1nc(C)c(CNC(=O)CCCN2CCCCC2)s1", "INHIBITION": 9.87}, {"smiles": "Cc1csc([C@H]2C[C@@H]3CCN(C(=O)c4ccnnc4)C[C@H]3O2)n1", "INHIBITION": 4.61}]}]}
